Assay outcomes from PubChem BioAssay.
An excerpt weighted towards active compounds, which were near 2.3% of everything screened.
M1 PAM parental – counter-screen for M1 PAMs: effect in parental CHO-K1 cells; ATP EC20, Fluo-8 calcium fluorescence; 0% at ATP EC20, 100% at ATP max; AID 602247; 360,000 tested, 0.02% active; activation, % at 3 µM;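 active means activation above the run cutoff, the mean activation of all test compounds plus 3 SD, cut at about 40% in these data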;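 further: peak over basal fluorescence ratio in a 140 s read after ATP addition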
CHO-K1 Ca antag – nonselective inhibitor or artifact in parental CHO-K1 cells | ATP-induced calcium, Fluo-8 fluorescence | inhibition, % at 3 µM | 360,000 tested, 0.6% active;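 active means inhibition above a per-plate cutoff, the plate's mean sample inhibition plus 3 SD, cut at about 24% in these data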;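 further: 0% = DMSO plus EC80 ATP and 100% = DMSO alone without ATP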
M1 ag parental – M1 agonist counterscreen hit in parental CHO-K1 cells; Fluo-8 calcium fluorescence; scaled to maximal ATP response, vehicle zero; activation, % at 3 µM; 360,000 tested, 0.48% active; in the data active means activation above about 15%;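 further: untransfected CHO-K1 host cells lacking M1 receptor as counterscreen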
M1 ag – agonists of human M1 muscarinic receptor. CHO-K1 hM1, Fluo-8 calcium fluorescence, agonist mode; 0% DMSO, 100% acetylcholine EC100. activation, % at 3 µM. 360,000 tested, 0.33% active;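 active means activation above the run's mean compound activation plus 3 SD, cut at about 16% in these data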;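 further: peak over basal fluorescence ratio within a 140 s kinetic read after compound addition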
Target sequence (P11229 whole entry, looked up): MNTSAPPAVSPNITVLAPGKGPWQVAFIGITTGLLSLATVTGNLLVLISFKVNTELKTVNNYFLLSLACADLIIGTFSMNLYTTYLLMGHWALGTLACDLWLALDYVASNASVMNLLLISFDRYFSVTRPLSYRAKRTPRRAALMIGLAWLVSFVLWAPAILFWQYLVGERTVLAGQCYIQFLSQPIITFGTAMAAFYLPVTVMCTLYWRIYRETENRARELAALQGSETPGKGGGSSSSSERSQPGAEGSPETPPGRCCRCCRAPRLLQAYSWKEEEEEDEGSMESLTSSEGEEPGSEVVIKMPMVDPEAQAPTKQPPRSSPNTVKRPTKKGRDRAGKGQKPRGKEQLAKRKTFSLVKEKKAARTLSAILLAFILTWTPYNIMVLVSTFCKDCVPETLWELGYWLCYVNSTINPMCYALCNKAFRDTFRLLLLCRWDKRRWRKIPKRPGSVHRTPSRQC
CHRM1 antagonist – blocks human M1 muscarinic receptor. P11229. CHO-K1 hM1, Fluo-8 calcium fluorescence, ACh EC80 antagonist. inhibition, % at 3 µM. 360,000 tested, 1.3% active. AID 588852;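 active means percent inhibition above its own plate's cutoff, namely the mean of that plate's compound wells plus 3 SD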;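 further: peak over basal fluorescence ratio during 140 s after agonist addition; 0% = ACh EC80 plus DMSO and 100% = DMSO alone without agonist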
CHRM1 PAM – positive allosteric modulators of human M1 muscarinic receptor | P11229 | CHO-K1 hM1, Fluo-8 calcium fluorescence, ACh EC20; 0% = ACh EC20, 100% = maximal ACh | activation, % at 3 µM | 360,000 tested, 0.088% active | AID 588819; in the data active means activation above about 19%, passing the limit was not always enough
Numbers without * were called inactive; · = not tested or not shown; ! = a repeat was not active.

SMILES | M1 PAM parental | CHO-K1 Ca antag | M1 ag parental | M1 ag | CHRM1 antagonist | CHRM1 PAM
COc1ccc(C(=O)NCCSCc2ccccc2C)cc1 | -8 | 30* | 0 | -3 | 3 | 3
Cc1cccc(N(CC(=O)N2CCN(C)CC2)S(=O)(=O)c2ccccc2)c1 | 10 | 1 | 0 | -14 | 7 | -4
O=C1c2ccccc2S(=O)(=O)c2cc(C(=O)N(c3ccccn3)c3ccccn3)ccc21 | 9 | -15 | 71* | 51* | 7 | -11
COC(=O)c1ccc(CSc2ncnc3c2oc2ccccc23)o1 | 15 | -9 | 1 | -3 | -17 | 9
O=c1c2ccccc2sc2ccc(C#CC3(O)CCCCC3)cc12 | 2 | -9 | 0 | -7 | 5 | -5
COc1ccc(C2SCC(=O)N2c2ccc(OC)cc2)cc1 (configuration not stated) | -18 | 2 | 0 | -3 | -4 | 7
CCCCCCCCCCOC(=O)Cn1c(COc2ccc(OC)cc2)[n+](C)c2ccccc21 | -2 | 13 | 7 | -11 | 41*! | -16
S=c1nc2c(n[nH]1)c1ccccc1n2CCc1ccccc1 | 18 | -1 | 0 | 20* | -18 | 11
Cc1cccc(OCCCn2c(=O)sc3ccccc32)c1 | 3 | -4 | 0 | -5 | 14 | -3
C=C(C)COc1ccc2oc(C)c(C(=O)OCCOC)c2c1 | 8 | 1 | 0 | -4 | 1 | -1
CCc1ccc2oc(-c3ccc(OC)cc3)cc(=Nc3c(C)n(C)n(-c4ccccc4)c3=O)c2c1 | 2 | -11 | 3 | -5 | 47* | -22
CC(=O)Nc1cccc(OCC(=O)Nc2ccccc2)c1 | 2 | -8 | 1 | 1 | -5 | 7
COc1ccc(SCCN2CC[C@@H](C)CCC2=O)cc1 | -18 | 24* | 1 | -6 | 26 | -16
Cc1ccccc1NS(=O)(=O)c1cc2c3c(c1)CC(=O)N3CCC2 | 6 | 5 | 17* | 3 | -2 | 4
COc1ccc(S(=O)(=O)N(C)c2ccc(C(=O)N3CCC(C(N)=O)CC3)cc2)cc1 | 2 | -3 | 0 | -5 | -10 | 4
Cn1ncc(Cl)c1C(=O)N1CCC(Cc2ccccc2)CC1 | -18 | 7 | 0 | -2 | 3 | 1
CC(NC(=O)Nc1cccc(Cl)c1)C(c1cccs1)N1CCCC1 (configuration not stated) | 9 | 5 | 14 | -7 | 10 | -6
c1ccc(Oc2cc(-n3cncn3)ncn2)cc1 | 28 | -11 | 2 | -8 | -13 | 12
O=S(=O)(c1ccc(F)cc1)N1CCC(N2CCCC2)CC1 | 5 | 40* | 0 | -13 | 12 | -10
COc1ccc2c(c1)OC[C@H]1[C@H]2N2C(=O)c3ccccc3NC(=O)[C@@]2(C)[C@H]1c1ccccc1 | 23 | -10 | 1 | -6 | 75* | -31
CCN(CCO)Cc1csc2c(Br)cccc12 | 18 | -16 | 1 | -4 | -41 | 23*
Cc1csc(NC(=O)c2ccc(Cn3nc(C)c(Br)c3C)o2)n1 | 4 | 14 | 17* | -2 | 14 | -10
CCNC(=O)COC(=O)c1cc(-c2ccc(OC)cc2)nc2ccccc12 | -16 | 24 | 0 | -3 | 14* | -9
COc1ccccc1C(CNc1ncnc2sc(C)c(C)c12)N(C)C (configuration not stated) | 3 | -10 | 3 | -11 | 92* | -34
CCOc1ccsc1C(=O)O | -27 | 30* | 1 | -4 | -1 | 1
SMILES | M1 PAM parental | CHO-K1 Ca antag | M1 ag parental | M1 ag | CHRM1 antagonist | CHRM1 PAM
Fc1c(CSC(=S)N2CCOCC2)cccc1CSC(=S)N1CCOCC1 | 12 | -3 | 16* | 3 | 1 | 4
Cc1ccc(S(=O)(=O)Nc2cccc(C(=O)NCCCn3ccnc3)c2)cc1F | -12 | 7 | 0 | -8 | 5 | -3
O=C(C[n+]1ccccc1)Nc1ccc(Oc2ccccc2)cc1 | 22 | -14 | 0 | -6 | 91* | -23
COc1ccc(NC(=O)Nc2cc(C)cc(C)c2)cn1 | 0 | -3 | 5 | 1 | -8 | 4
c1ccc2c(CCNc3ncnc4nc[nH]c34)cccc2c1 | -2 | 24 | 11 | 7 | 54* | -20
Cc1cc(C)c2nc(N3CCC(C(=O)NCCCN4CCCCC4)CC3)sc2c1 | 11 | 13 | 0 | -5 | 76* | -20
CC1=C(C(=O)N(C)C)CC(CC(=O)NCCCN(C)C)C(=O)N1Cc1ccccc1 (configuration not stated) | 8 | 2 | 0 | -4 | -6 | -1
O=C(COc1ccccc1F)Nc1c2c(nn1-c1ccccc1)CS(=O)(=O)C2 | 0 | -1 | 3 | 0 | -1 | 5
CCN1CCN(C(=O)c2ccccc2N(Cc2ccccc2)S(=O)(=O)c2ccc(C)cc2)CC1 | 6 | 1 | 1 | 28* | 10 | -9
COc1ccccc1CN(C)C(=O)c1cc(-c2cc(OC)c(OC)c(OC)c2)nc2ccccc12 | 1 | -2 | 5 | -6 | 19 | -3
COc1ccc(NCc2ccc(OC)c(Cn3ccnc3)c2)c(OC)c1 | -3 | -3 | 5 | -9 | 34* | -22
Cn1c(=O)[nH]c(=O)c2c1nc1n2CC(O)CN1c1ccccc1 (configuration not stated) | 0 | -5 | -1 | -2 | 1 | 1
CN(C)CCCNc1ncnc2c1c(-c1ccccc1)cn2-c1ccccc1 | 2 | -4 | 1 | -11 | -1 | -1
O=C(CSc1nnc(Cn2nnc3ccccc32)o1)Nc1cccc(Cl)c1 | 3 | -14 | 4 | 0 | 0 | 6
CSc1cccc(CN2CCC(CO)(Cc3cccc(C(F)(F)F)c3)CC2)c1 | 0 | 0 | 3 | -7 | 31* | -17
COCCNC(=O)C1(C)CCN(C(=O)c2cccnc2Oc2ccccc2)C1 (configuration not stated) | 18 | -6 | -1 | -2 | -9 | 4
CCC(C)NC(=O)C1CCN(S(=O)(=O)c2ccc(OC)cc2)CC1 (configuration not stated) | 15 | -6 | 1 | -5 | 4 | -1
NC(=O)c1nsc(C(=O)N(c2ccccc2F)C(C(=O)NCc2ccc(F)cc2)c2ccc(O)cc2)c1N (configuration not stated) | 5 | 4 | 8 | -1 | 37* | -20
CC(C)(C)OC(=O)CNC(=O)c1[nH]cnc1C(=O)NCCCCCN | 2 | -6 | 0 | -7 | 2 | 2
